# From PubChem BioAssay (NCI)
# The panel holds about 83,000 compounds, 20% with a hit somewhere; the sample as a whole holds those more often.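 Values shown are percent growth following 48 h exposure of cells in 96-well plates to a single concentration of compound; below 10 was considered active.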 Activity calls are given as the source filed them.
# Test system: KM12 colon
# Experiment: NCI-60 one-dose screen, 48 h (100 = growth as untreated, 0 = no growth, -100 = all killed)
# Details: 10 µM
# Method: Growth inhibition of the KM12 human tumor cell line is measured as a screen for anti-cancer activity. Cells are grown in 96 well plates and exposed to the test compound for 48 hours. Compounds are tested at a single concentration, which is 10^-5 M for most compounds. The reported endpoint is percent growth (GI% or GIPRCNT), where numbers from 0 - 100% represent growth inhibition, and numbers from -100% - 0 represent cell death. For example, a value of 40 represents 60% growth inhibition. A value of 0 means no net growth occurred over the course of the experiment. A value of -40 indicates 40% of cells at the beginning of the experiment died by the end of the experiment. A value of -100 means all cells are dead at the end of the experiment.
# NCI-60 Human Tumor Cell Lines Screen was performed using the standard one-dose NCI protocol, which is described in more detail at https://dtp.cancer.gov/discovery_development/nci-60/default.htm.
# Compounds with GIPRCNT values below 10 were considered active. Activity score was based on GIPRCNT using the following formula: […]
# Score is 0 for GIPRCNT values of 100 or above, 50 for GIPRCNT values of 0, and 100 for GIPRCNT values of -100.
row,SMILES,growth
1,COc1ccc2c(c1)N(CCO)C1=C(C(=O)OC1)C2c1ccc(OC)c(OC)c1 (stereo not given),18.7% (inactive)
2,O=C1NC(=O)N(Cc2ccccc2)CC1Br (stereo not given),106% (inactive)
3,CN1CCC2(CC1)NC(=O)c1c(c3ccc(Cl)c(Cl)c3n1C)C2C#N (stereo not given),106% (inactive)
4,O=C(/C=C/c1cc2ccccc2[nH]c1=O)c1ccc2c(c1)OCO2,92.3% (inactive)
5,N#Cc1cccc(OCc2nc(N)nc(N)c2-c2ccc(Cl)c(Cl)c2)c1,25.2% (inactive)
6,Cc1ccc(C)c(C(O)(c2cc(C)ccc2C)C2(O)CCCCC2)c1,95.4% (inactive)
7,Cc1ccc(-c2nc(/C=C3/C(=O)N(C)c4ccc(F)cc43)c3ccccn23)cc1,101% (inactive)
8,Nc1nc(Nc2ccccc2)n[nH]1,107% (inactive)
9,O=C(Nc1ccc(Cl)c([N+](=O)[O-])c1)Nc1nc2ccccc2s1,106% (inactive)
10,CC(=O)OCc1cc(-c2nc3ccccc3[nH]c2=O)nn1-c1ccc(Cl)cc1,108% (inactive)
11,Fc1cc(C(F)(F)F)ccc1-c1cncnc1NC1CCCCCC1,107% (inactive)
12,Nc1cc2c(cc1Cl)-c1ccc([N+](=O)[O-])cc1/C2=N\O,65% (inactive)
13,CS(=O)(=O)Nc1cccc(-c2cc(-c3ccccc3Cl)c(C#N)c(N)n2)c1,24.5% (inactive)
14,COc1ccc2c(c1)-c1c(c3cc(OC)ccc3n(CCN(C)C)c1=O)C2=O,8.92% (active)
15,COc1ccc(/C=C/C(C)=N/OCC(=O)O)cc1,106% (inactive)
16,CC(=O)c1nc2ccccc2n1CCNC(N)=O,66.4% (inactive)
17,CS(=O)(=O)Nc1ccc(Nc2c3ccccc3nc3cc([N+](=O)[O-])ccc23)cc1,-35.7% (active)
18,O=C(O)c1ccc(P(=O)(O)O)c([N+](=O)[O-])c1,105% (inactive)
19,CC1(C)CCC(=NNC(N)=S)CC1,105% (inactive)
20,COc1cc(C2CC(c3ccc(Nc4ccnc5cc(Cl)ccc45)cc3)=NN2c2ccc(Cl)cc2)cc(OC)c1OC (stereo not given),30.5% (inactive)

row,SMILES,growth
1,C[C@@H]1C=C2C(=O)O[C@@H]3CC[C@H](C1)[C@]23O,100% (inactive)
2,COc1ccc(-c2nc3ncccn3c2-c2nnc(-c3ccc(F)cc3)o2)cc1,104% (inactive)
3,O=C(CC(C(=O)c1ccccc1)N1CCOCC1)c1ccccc1 (stereo not given),105% (inactive)
4,O=C(Nc1nc2ccc(F)cc2s1)c1cc(-c2ccc(F)cc2)n2nc(-c3ccccc3)cc2n1,65.9% (inactive)
5,CCCCCCCCCCCCCCCCN(C(C)c1ccccc1)S(=O)(=O)c1ccc(OC)c(N)c1 (stereo not given),100% (inactive)
6,COc1ccc2c(c1)nc(N)c1c3cccnc3cn21,17.1% (inactive)
7,CCC1(C(C)C)NC(=O)NC1=O (stereo not given),104% (inactive)
8,Nc1ccn(C2CC(O)C(CO)O2)c(=O)n1 (stereo not given),110% (inactive)
9,CC(=O)n1c(-c2ccc(Cl)c(Cl)c2)cn(-c2ccc(Cl)cc2)c1=O,49.8% (inactive)
10,CCCCCCNC(=O)Oc1ccc(/C(=C(/CC)Cc2ccccc2)c2ccc(OCCN3CCCCC3)cc2)cc1,84% (inactive)
11,Clc1ccc(Nc2ccnc(NCCNc3ccnc4cc(Cl)ccc34)n2)cc1,33.7% (inactive)
12,COc1cc(/C=C2\Oc3cc(OCC(=O)c4ccccc4)ccc3C2=O)cc(OC)c1OC,98.9% (inactive)
13,CN1CCCNc2c(c(=O)c2=O)NCCCN(C)CCCNc2c(c(=O)c2=O)NCCCN(C)CCCNc2c(c(=O)c2=O)NCCCN(C)CCCNc2c(c(=O)c2=O)NCCCN(C)CCCNc2c(c(=O)c2=O)NCCCN(C)CCCNc2c(c(=O)c2=O)NCCCN(C)CCCNc2c(c(=O)c2=O)NCCC1,34.9% (inactive)
14,NC1=NC(=O)C(c2ccccc2)(c2ccccc2)S1,107% (inactive)
15,COc1cc(/C=C\c2cc(OC)c(OC)c(OC)c2)cc(NS(=O)(=O)c2ccc(Cl)cc2)c1OC,25.1% (inactive)
16,COc1ccc(-c2nn(-c3cccc(NC(=O)c4ccc5c(c4)OCCO5)c3)cc2-c2ccncc2)cc1Cl,9.37% (active)
17,Cc1ccc(CC#N)cc1C,94.7% (inactive)
18,Cc1nc2ccccc2c(N)c1-c1cc(C)c2c(C)nc3ccccc3c2n1,-83.2% (active)
19,CC(C)(C)c1cc(Br)cc(C(C)(C)C)c1O,105% (inactive)
20,c1ccc(CP(Cc2ccccc2)c2ccccc2)cc1,103% (inactive)
